# In the library only some 3.5% were active in any assay of this set; here they are far more common.
# GPR151 activ = human GPR151 activation | Q8TDV0 | PathHunter beta-arrestin GPR151 cells, luminescence | activation, % at 11.2 µM | 650,000 tested, 1% active | AID 1508602; in the data active means activation above about 4.9%
# FBW7 activator = activators of human E3 ligase FBW7; Q969H0; AlphaScreen FBW7–phospho-cyclin E peptide binding, activator screen; normalized activity (activation), % at 26.1 µM; 650,000 tested, 0.13% active; in the data active means normalized activity above about 1.9%;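 further: purified mutant Fbw7 with reduced substrate affinity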
# MITF primary = blocks human microphthalmia-associated transcription factor; O75030; AlphaScreen MITF homodimerization, bead proximity signal; inhibition, % at 2.6 µM; 650,000 tested, 0.91% active; AID 1259374; in the data active means inhibition above about 50%
# Target sequence (O75030 whole entry, looked up): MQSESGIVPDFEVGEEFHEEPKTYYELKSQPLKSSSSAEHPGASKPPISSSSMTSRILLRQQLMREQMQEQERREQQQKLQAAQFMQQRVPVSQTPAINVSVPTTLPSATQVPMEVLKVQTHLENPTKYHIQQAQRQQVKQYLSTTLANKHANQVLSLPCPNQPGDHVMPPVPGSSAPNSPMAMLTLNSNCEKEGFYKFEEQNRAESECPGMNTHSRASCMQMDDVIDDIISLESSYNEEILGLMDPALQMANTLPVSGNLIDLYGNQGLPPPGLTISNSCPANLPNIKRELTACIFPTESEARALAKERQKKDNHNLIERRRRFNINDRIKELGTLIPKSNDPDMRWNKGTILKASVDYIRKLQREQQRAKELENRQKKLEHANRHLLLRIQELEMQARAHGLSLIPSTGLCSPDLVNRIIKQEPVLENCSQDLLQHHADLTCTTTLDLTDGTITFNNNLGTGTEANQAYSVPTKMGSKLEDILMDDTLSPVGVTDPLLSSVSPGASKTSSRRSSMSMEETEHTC
# TEAD-YAP inh = TEAD-YAP interaction inhibition; inhibition, % at 9.12 µM; 640,000 tested, 1.4% active; HEK-TIYL cells, TEAD-Gal4/YAP UAS-luciferase luminescence; in the data active means inhibition above about 32%
# GPR151 confirm = confirmation of human GPR151 activators | shares compounds with GPR151 activ | GPR151 PathHunter beta-arrestin cells, luminescence, 90 min; % of EA-reagent control over plate median | activation, % at 11.2 µM | 6,700 tested, under 10 active | AID 1508609;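 active means mean percent activation across replicates above the confirmation screen cutoff of 4.91%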
# GPR119 ag = activates human GPR119 in a GPR151 counter-screen; GPR119 PathHunter beta-arrestin cells, luminescence, 90 min; 0 = compound-well median, 100 = enzyme-acceptor control; 6,700 tested, 0.3% active; AID 1508611; activation, % at 11.2 µM; shares compounds with GPR151 activ;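 active means mean percent activation in the counterscreen above 29.09%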;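 further: counterscreen on off-target GPR119 to flag nonselective hits from the GPR151 activator screen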
# Hits are given with their value; - = inactive; . = no result shown.
SMILES,GPR151 activ,FBW7 activator,MITF primary,TEAD-YAP inh,GPR151 confirm,GPR119 ag
C=CCNC(=O)C(=O)NCC1OCCCN1S(=O)(=O)c1ccc(OC)cc1 (configuration not stated),-,-,-,-,.,.
COC(=O)c1ccc(NC(=O)Cn2cnc3c(cnn3-c3cccc(C)c3C)c2=O)cc1,8.8,-,-,-,-,-
Cc1ccc(C(=O)/C=C\N2CCCCC2)cc1,5.2,-,-,-,-,-
Cc1ccc(NC(=O)C2CCN(S(C)(=O)=O)CC2)cc1,10,-,-,-,-,-
O=[N+]([O-])c1ccc(CN2CCC(N3CCN(c4ccccc4F)CC3)CC2)cc1,-,-,-,-,.,.
COc1ccc(-n2nc3c(c2NC(=O)CCC2CCCC2)CS(=O)(=O)C3)cc1,16.7,-,-,-,-,-
Cn1c(=O)c([N+](=O)[O-])c(NCc2ccccc2)c2ccccc21,8.1,-,-,-,-,-
O=C(O)c1ccc(-c2cnc3ccc(NCCCO)nn23)cc1,-,-,-,-,.,.
NC(=O)c1ccc(SCC(=O)O)c([N+](=O)[O-])c1,-,-,-,-,.,.
C/C(=N\NC(=O)c1ccc(F)cc1)c1ccc(F)cc1,-,-,-,-,.,.
Cc1cccc(CN2CCN(C3CCCCCC3)CC2)c1,-,-,-,-,.,.
Cn1c(=O)c2c(nc(Cl)n2Cc2ccc(Cl)cc2)n(C)c1=O,10.2,-,-,-,-,-
COc1ccccc1N1CCN(C(=O)CN(c2cc(C)cc(C)c2)S(C)(=O)=O)CC1,6.4,-,-,-,-,-
Cc1ccnc(Nc2nc(-c3cccs3)cs2)c1,-,-,-,-,.,.
O=C(CN1C(=O)C2C3CCC(C3)C2C1=O)Nc1ccc(-n2cnnn2)cc1 (configuration not stated),5.1,-,-,-,-,-
COc1ccc(Oc2nc3c(C)cccn3c(=O)c2/C=C(\C#N)C(=O)N2CCOCC2)cc1,-,-,-,-,.,.
Cc1c(C(=O)OCC(=O)c2ccccc2Cl)cccc1[N+](=O)[O-],-,-,-,-,.,.
O=C(NCCc1ccccc1)c1ccc2c(c1)ncn2-c1ccc(OCc2ccccc2)cc1,-,-,-,-,.,.
O=C(Nc1ccc2c(c1)OCCO2)Nc1nnc(N2CCCC2)s1,5.7,-,-,-,-,-
O=C(O)CCC(=O)N1N=C(c2c(-c3ccccc3)c3cc(Br)ccc3[nH]c2=O)CC1c1ccco1 (configuration not stated),5.4,-,-,-,-,-
O=C(Nc1ccccc1N1CCOCC1)c1cccc(I)c1,-,-,-,-,.,.
CCCOC(=O)c1ccc(NC(=O)c2cc(-c3ccc(Br)cc3)nc3ccccc23)cc1,-,-,-,-,.,.
Cc1ccc(Oc2ccc(S(=O)(=O)N3CCOCC3)cc2S(=O)(=O)N2CCOCC2)c(-n2nc3ccccc3n2)c1,-,-,-,-,.,.
CCOC(=O)c1sc(NC(=O)c2ccc(Cl)cc2)nc1-c1ccccc1,-,-,-,-,.,.
CCOc1ccccc1OCCN1CCOCC1,-,-,-,-,.,.
SMILES,GPR151 activ,FBW7 activator,MITF primary,TEAD-YAP inh,GPR151 confirm,GPR119 ag
CCCCCOc1ccc(NC(=O)C(C)C)cc1,14,-,-,-,-,-
COC(=O)c1cc(S(=O)(=O)NCc2ccccc2Cl)c[nH]1,-,-,-,-,.,.
O=C(Nc1ccc(N2CCOCC2)cc1)c1ccnc(N2CCOCC2)c1,5.5,-,-,-,-,-
COc1ccc(OCCn2cc(/C=C(\C#N)C(=O)NC3CC3)c3ccccc32)cc1,-,-,-,-,.,.
O=C(Nc1ccccc1N1CCCC1)c1ccccc1[N+](=O)[O-],5.8,-,-,-,-,-
CS(=O)(=O)NCC1CCC(C(=O)NC2CCN(Cc3ccccc3)CC2)CC1 (configuration not stated),5.6,-,-,-,-,-
COc1ccc(NCCC(=O)c2ccc([N+](=O)[O-])cc2)c(OC)c1,5.2,-,-,-,-,-
CCOc1ccc(C)cc1S(=O)(=O)n1c(C)nc2ccccc21,7.2,-,-,-,-,-
COc1ccc(CCNc2ccnc(-c3ccc(C(=O)NC4CC4)cc3)n2)cc1,5.5,-,-,33,-,-
Nc1ccc(-n2ncnc2-c2cccc(-n3ncc4cc(Nc5ccccc5F)ccc43)c2)cc1,-,-,-,-,.,.
CC(Sc1nnc(N)s1)C(=O)Nc1nccs1 (configuration not stated),-,-,-,-,.,.
CC(=O)Nc1ccc(NC(=O)CSc2nnc(-c3ccncc3)n2N)cc1,5.5,-,-,-,-,-
COc1ccccc1C(=O)OCC(=O)Nc1ccc(C#N)cc1,6.1,-,-,-,-,-
COc1cc(/C=C/C(=O)C(C)(C)O)cc(OC)c1OC,-,-,-,-,.,.
COc1ccc(C2CC(=O)C3=C(C2)Nc2ccccc2NC3c2cc3c(cc2Br)OCO3)cc1OC (configuration not stated),-,-,-,-,.,.
CC(Sc1nncs1)C(=O)NC(C)c1ccccc1 (configuration not stated),5.2,-,-,-,-,-
CC(=O)c1ccc(NC(=O)c2ccc([N+](=O)[O-])cc2Cl)cc1,-,-,-,-,.,.
CCOC(=O)CSC1=C(C#N)C(c2ccco2)C(C(=O)Nc2ccccc2)=C(C)N1 (configuration not stated),5.0,-,-,-,-,-
CCOC(=O)COc1ccc(S(=O)(=O)Nc2ccc(Br)cc2)cc1,-,-,-,-,.,.
Oc1ccc(N2CCN(C(=S)NC3CCCC3)CC2)cc1,-,-,-,-,.,.
CCOC(=O)CCN(Cc1ccccc1F)S(=O)(=O)c1ccc(C)cc1,4.9,-,-,-,-,-
Cc1cc(C)c2[nH]c(=O)c(CN(CCCO)Cc3nnnn3CCc3ccccc3)cc2c1,6.0,-,-,-,-,-
COC(=O)c1cc2sccc2n1CC(=O)N(C)C1CCCCC1,-,-,-,-,.,.
O=c1c2nccnc2nc(SCc2cccc(F)c2)n1Cc1ccco1,12,-,-,-,-,-
COc1ccc(NC(=O)c2cc3cc(Cl)ccc3oc2=O)cc1,6.3,-,-,-,-,-
CC(C)(C)n1nc(Cc2cccc3ccccc23)c2c(N)ncnc21,-,.,-,.,.,.
Cc1cnc(-c2ccc(C(N)=O)cc2)nc1NCCN1CCOCC1,5.5,-,-,-,-,-
Cc1cnc(NCc2ccc3c(c2)OCO3)nc1NCCCN1CCCC1=O,5.6,-,-,-,-,-
